RecA intein inh – blocks M. tuberculosis RecA intein splicing; actives 0.75% (n = 290,000); inhibition, % (concentration not given with the values); cell-free RecA intein splicing, fluorescence; P9WHJ3; in the data active = inhibition above about 30%;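 note: 0% = vehicle wells and 100% = reference inhibitor control wells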
Target sequence (P9WHJ3 whole entry, looked up): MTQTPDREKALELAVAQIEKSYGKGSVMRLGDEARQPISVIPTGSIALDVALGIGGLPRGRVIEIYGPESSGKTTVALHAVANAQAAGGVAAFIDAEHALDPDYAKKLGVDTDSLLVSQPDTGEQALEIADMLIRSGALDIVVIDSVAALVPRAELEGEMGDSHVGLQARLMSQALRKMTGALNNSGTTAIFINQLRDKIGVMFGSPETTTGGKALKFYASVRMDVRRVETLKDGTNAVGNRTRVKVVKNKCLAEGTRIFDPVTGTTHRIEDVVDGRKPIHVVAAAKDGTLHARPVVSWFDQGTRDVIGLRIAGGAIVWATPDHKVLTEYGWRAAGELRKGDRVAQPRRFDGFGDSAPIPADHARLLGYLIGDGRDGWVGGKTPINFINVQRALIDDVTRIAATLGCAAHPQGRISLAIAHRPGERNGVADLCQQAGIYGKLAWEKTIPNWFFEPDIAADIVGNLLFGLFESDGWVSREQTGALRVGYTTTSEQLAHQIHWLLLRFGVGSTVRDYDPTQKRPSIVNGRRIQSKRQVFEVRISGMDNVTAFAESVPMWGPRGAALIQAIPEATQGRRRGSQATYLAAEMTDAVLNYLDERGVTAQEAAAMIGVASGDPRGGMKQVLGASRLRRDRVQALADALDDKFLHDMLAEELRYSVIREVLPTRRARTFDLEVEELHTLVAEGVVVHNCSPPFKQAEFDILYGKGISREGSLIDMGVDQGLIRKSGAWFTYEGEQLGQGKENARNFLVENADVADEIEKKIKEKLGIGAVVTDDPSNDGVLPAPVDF
Mtb RmlCD inh – M. tuberculosis RmlC/RmlD inhibition; RmlC+RmlD coupled enzyme assay, percent inhibition; primary screen in compound mixtures; inhibition, % at 3.6 µM; actives 0.03% (n = 160,000); in the data active = inhibition mostly above about 34%, no sharp cut-off
GFP chromophore – counter-screen: blocks GFP chromophore formation; shares compounds with RecA intein inh; cell-free GFP chromophore formation, fluorescence; EC50, µM; actives 83% (n = 2,100); AID 434968; call rule not given here
An asterisk follows results filed as active; ? = inconclusive; . = not tested or not shown. Only some compounds are listed: those with a hit (about 0.77% of all), similar ones and a draw of the others.

SMILES	RecA intein inh	Mtb RmlCD inh	GFP chromophore
CCNS(=O)(=O)c1ccc(CCC(=O)NC2CCCC2)cc1	-2.5	26.4	.
Oc1ccccc1Nc1nc(NCc2ccco2)c2ccccc2n1	22.2	.	.
Cc1ccc(SCc2[nH]nc3c2C(c2ccco2)C(C#N)=C(N)O3)cc1 (stereo not given)	72.6*	.	25.5*
COC(=O)C(C#N)C(c1cccnc1)c1c(C)[nH][nH]c1=O (stereo not given)	85.3*	.	7.79*
CC1CCCC(C)N1CC(O)COCc1ccccc1 (stereo not given)	-11.7	.	.
CCCc1c(C(=O)Nc2ccc(F)cc2F)cnn1-c1ccccc1	10.6	.	.
O=C1C(=O)c2ccccc2-c2ccccc21	53.5*	-5.2	6.94*
Cc1ccc(CNC(=O)C(=O)NCCCn2ccnc2)cc1	1.5	.	.
O=C(Cc1ccccc1)NC1(O)C(=O)c2ccccc2C1=O	66.1*	-13.5	11*
COc1ccc(N/C=C2\CCc3ccccc3C2=O)cc1	70.7*	35.7	19.4*
Cc1nn(-c2cccc(Cl)c2)nc1C(=O)O	1.1	7.7	.
O=C(O)c1ccc(N=N/C(=N\Nc2ccc(C(=O)O)cc2)c2ccccc2)cc1	1.5	.	.
COC(=O)[C@@]1(Cc2ccccc2)[C@@H]2C(=CC(=O)[C@H]2CC(=O)C(=O)N(C)C)CN1C(=O)c1ccccc1	69.5*	.	15.6*
O=C(CN(C(=O)c1csnn1)c1ccccc1Cl)NC1CCCCC1	0.4	.	.
CC(C)c1ccc(C2=NN(c3ccccc3)C(=O)CC2)cc1	4.6	8.4	.
CCCC1=Nc2cc(C(=O)N3CCN(c4ccccn4)CC3)ccc2Sc2ccc(C)cc21	13.1	.	.
CC(=O)NC1=C(N(C)C2CCS(=O)(=O)C2)C(=O)c2ccccc2C1=O (stereo not given)	26.2	?	.
CCCc1[nH]nc2c1C(c1cccc(OC(=O)c3ccco3)c1)C(C#N)=C(N)O2 (stereo not given)	58.9*	20.7	17.8*
COc1ccc2nc3cccc(OC)c3nc2c1	45.5*	-10.8	24.2*
COc1ccc(Nc2ccc(OC)cc2)cc1	50.5*	-8.1	>38
CCOC(=O)c1c(NC(=O)CSc2nnc(-c3c[nH]c4ccccc34)n2C)sc2c1CCCC2	-0.3	.	.
COc1ccc(N(C(=O)CCl)C(C(=O)NCCc2ccccc2)c2cccs2)cc1Cl (stereo not given)	76.6*	.	0.955*
Cn1c(-c2ccc(Br)o2)nc2ccccc21	0.6	.	.
O=C(/C=C/c1ccc(O)cc1)c1ccccc1	2.0	16.9	.
Nc1c(-c2ccccc2)c(CSc2nc3ccccc3[nH]2)nn1-c1ccc(Cl)cc1	15.8	-0.4	.
SMILES	RecA intein inh	Mtb RmlCD inh	GFP chromophore
CCn1c(SCC(=O)OC(C)C)nnc1-c1cccc(Cl)c1	1.4	.	.
O=C1CC(CC(=O)N/N=C/c2ccccc2[N+](=O)[O-])=NN1	90.1*	-11.2	7.29*
CCCc1[nH]nc2c1C(c1cc(OC)ccc1F)C(C#N)=C(N)O2 (stereo not given)	29.9	16.3	.
COc1cccc(N(C(=O)CCl)C(C(=O)NCCc2ccccc2)c2cccs2)c1 (stereo not given)	73.4*	-15.0	3.27*
COc1cc(/C=C2/C(=O)N(c3ccccc3)N=C2C)ccc1OS(=O)(=O)c1ccccc1	69.7*	47.4	1.85*
COc1ccc(NS(=O)(=O)c2c(C)n(C)c(=O)n(C)c2=O)cc1	-6.0	.	.
O=C(Nc1cc(Cl)ccc1Cl)c1ccco1	-2.1	.	.
Cc1ccc(SCc2[nH]nc3c2C(C(C)C)C(C#N)=C(N)O3)cc1 (stereo not given)	7.2	19.1	.
CC1(c2ccccc2)NC(=O)N(CC(=O)Nc2cc3c(cc2Br)OCCO3)C1=O (stereo not given)	-1.3	.	.
O=C(O)c1c(C(=O)O)c(-c2ccc(F)cc2)n2c1CCC2	4.2	.	.
O=C(Nc1ccc(OC(F)F)cc1)c1ccccn1	5.0	-5.6	.
COCCN(C(=O)COC(=O)Cc1cccc2ccccc12)c1c(N)n(Cc2ccccc2)c(=O)[nH]c1=O	-1.4	.	.
O=C(CSc1nnc(C2COc3ccccc3O2)o1)Nc1ccc(F)cc1Cl (stereo not given)	0.3	7.2	.
Cc1cc2c(c(=O)n1Cc1cccnc1)C(c1ccccc1)C(C#N)=C(N)O2 (stereo not given)	-0.7	-9.3	.
CCS(=O)(=O)Nc1cc(OC)c(OC)cc1Cc1nccc2cc(OC)c(OC)cc12	0.8	.	.
O=C(c1ccc(N2CCN(CCO)CC2)nc1)N1CCOCC1	37.4*	8.2	>38
Cc1ccc(C(=O)N(C)CC(=O)Nc2ccc(N3CCOCC3)cc2)s1	-4.7	.	.
Cc1ccc(S(=O)(=O)Nc2ccc3c4c(cccc24)CC3)c(C)c1	-1.3	.	.
Cc1[nH][nH]c(=O)c1C(c1c(C)[nH][nH]c1=O)c1cn(Cc2ccc(Cl)c(Cl)c2)c2ccccc12	0.9	10.1	.
COC(=O)CCC(=O)Nc1cc(S(=O)(=O)Nc2ccc(Cl)cc2)ccc1N1CCOCC1	-1.2	4.4	.
COC(=O)c1c(NC(=O)/C=C/C(=O)O)sc(Cc2ccccc2)c1C	51.1*	-11.2	24.3*
CC(C)C1C(C#N)=C(N)Oc2n[nH]c(-c3ccccc3)c21 (stereo not given)	7.7	-11.2	.
COc1ccc(OC)c(NC(=O)COC(=O)CSc2ccc(Cl)cc2)c1	6.7	.	.
CC(C)c1[nH]nc2c1C(c1ccco1)C(C#N)=C(N)O2 (stereo not given)	63.6*	8.4	28.8*
CC1=C(C(=O)OCc2ccccc2)C(c2cccc(Br)c2)NC(=O)N1 (stereo not given)	2.8	.	.
SMILES	RecA intein inh	Mtb RmlCD inh	GFP chromophore
COc1ccc(OC)c(S(=O)(=O)N2CCCC(N3CCN(c4ccccc4)CC3)C2)c1 (stereo not given)	0.7	.	.
Cc1nnc(Sc2cc(NCCCO)c([N+](=O)[O-])c3nonc23)s1	91.4*	-9.5	5.09*
CC(C)Oc1cccc(C(=O)C2CCCN(C(=O)c3csnn3)C2)c1 (stereo not given)	51.9*	5.2	>38
O=C(CCl)N(c1ccc(Cl)cc1)c1c[nH]c2ccccc12	40.4*	.	2.24*
O=C(NCCCN1CCOCC1)c1cc(C(=O)C2CC2)c[nH]1	-2.0	.	.
O=C(COc1cc2oc(=O)c3c(c2cc1Cl)CCC3)Nc1cccnc1	-2.1	.	.
O=C1C(Cl)=C(NCc2cccnc2)C(=O)c2ccccc21	75.8*	.	9.41*
Cc1nnc(NC(=O)CSc2ccc(-c3ccccn3)nn2)s1	-1.5	-10.6	.
O=Cc1cccc(Oc2ncccn2)c1	-3.2	5.6	.
N#CC1=C(N)Oc2c(ccc3ccccc23)C1c1ccsc1 (stereo not given)	12.2	-8.3	.
COc1ccc(CCNC(=O)c2ccccc2NC(=O)C2=C(C)OCCS2)cc1OC	3.2	.	.
CCn1c(SCC(=O)Nc2nc(C)c(C)s2)nc2cccnc21	-0.5	.	.
O=Cc1[nH]c2ccccc2c1N(C(=O)CCl)c1ccc([N+](=O)[O-])cc1	1.1	6.7	.
NC1=C(Br)C(=O)c2ccccc2C1=O	89.6*	4.9	5.38*
O=C(Cc1c[nH]c2ccccc12)NNC(=O)c1ccccc1	1.4	-2.6	.
CCOC(=O)c1ccccc1NC(=O)/C=C/C(=O)O	2.2	4.7	.
O=C(CSc1c2c(nc3cc(Cl)ccc13)CCCC2)NCc1ccco1	30.1*	.	>38
Cc1c(CCC(=O)NCCCCCC(=O)O)c(=O)oc2cc3occ(-c4ccccc4)c3cc12	1.2	.	.
C=CCn1c(CSCc2ccc(Cl)cc2Cl)nnc1SCC(=O)Nc1ccc(C(=O)O)cc1	2.2	7.2	.
CCCCN1C(=O)Nc2ccccc2S1=O (stereo not given)	1.1	-11.1	.
CC(=O)Nc1ccc(-c2nc3cc(Cl)ccc3o2)cc1	1.7	.	.
CCOC(=O)c1ccc(NC(=O)Cn2ncc(Cl)c(Cl)c2=O)cc1	62.1*	3.8	12.9*

Source: PubChem BioAssay (several laboratories)
